Laboratory results as given in PubChem BioAssay (NCATS).
Records with an inconclusive call do not appear. The source made the active and inactive calls. Calls come from the whole dose curve; as a rule, active = well fitted cell-killing curve with a large enough effect in the repeat runs; inconclusive = weak or mixed curves, or effect the other way; inactive = flat fitted curve, though single readings scatter.

test: qHTS assay for small molecule antagonists of the retinoid-related orphan receptor gamma (ROR-gamma) signaling pathway - cell viability counter screen (AID 720652); conditions: RORgamma reporter cell line viability counter screen; series mostly up to 92.2 µM; activity change, negative = cytotoxicity: at the top concentration;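 note: compound exposure lasted 16 hr before ATP read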
From the text: National Center for Advancing Translational Sciences [NCATS]
NIH Chemical Genomics Center [NCGC]
National Institutes of Environmental Health Sciences [NIEHS]
National Toxicology Program [NTP]
Nuclear steroid hormone receptors are involved in many biological processes including inflammatory responses, cell proliferation, and apoptosis. Environmental factors or compounds disrupting these nuclear receptor pathways and gene expression may promote susceptibility to immunotoxicants and autoimmune diseases. One important group of these expression factors are the retinoid-related orphan receptors. To assess compounds that may interfere with the retinoid-related orphan receptor gamma (ROR-gamma) transcription factor, a cell-based luciferase assay was used.
The CHO cell-based assay utilizes a TET-inducible ROR expression factor and ROR response element-LUC reporter gene. Reporter activity was induced using doxycycline and measured after 16hr incubation. Luminescence was read using Viewlux (PerkinElmer), where a decrease in reporter activity would show a decrease in luminescence. The cytotoxicity of the compounds against ROR response-Luc reporter gene cell line was quantified by measuring the intracellular ATP content.
1,000 cells in 4 uL/well were dispensed into white wall/solid bottom 1536-well plates using a Multidrop Combi (Thermo Scientific) dispenser. Following incubation at 37 C and 5% CO2 for 5 hr, 23 nL compound or DMSO vehicle were transferred by a pin tool, then the plates were treated with 1 ul doxycycline to induce reporter gene activity. After 16 hr incubation at 37 C and 5% CO2, 5 uL/well of CellTiter-Glo reagent (Promega) was then added to each plate using a Flying Reagent Dispenser and incubated at room temperature for 30 min. The luminescence intensity was quantified on a ViewLux plate reader (PerkinElmer).
% is set by controls: 0 for no effect and ±100 for the full control effect.

SMILES	activity change, negative = cytotoxicity	outcome
Nc1ccccc1	-0.575% (inactive)	–
COP(=S)(OC)Oc1ccc(SC)c(C)c1	-11.4% (inactive)	–
Oc1ccc(Cl)cc1	0.727% (inactive)	–
COc1cc(OC)c(OC)cc1C=O	-2.62% (inactive)	–
CN1C[C@H](C(=O)N[C@]2(C)O[C@@]3(O)[C@@H]4CCCN4C(=O)[C@H](Cc4ccccc4)N3C2=O)C=C2c3cccc4[nH]cc(c34)C[C@H]21	-16.5% (inactive)	–
COC(=O)C(c1ccccc1)C1CCCCN1 (configuration not stated)	0.229% (inactive)	–
CCOC(=O)CC(SP(=S)(OC)OC)C(=O)OCC (configuration not stated)	14.3% (inactive)	–
C[C@]1(O)CC[C@H]2[C@@H]3CCC4=CC(=O)CC[C@]4(C)[C@@]3(F)[C@@H](O)C[C@@]21C	8.08% (inactive)	–
NCCc1ccc(O)cc1	0.201% (inactive)	–
C[C@]12CCC(=O)C=C1CC[C@@H]1[C@@H]2CC[C@]2(C)C(=O)CC[C@@H]12	–	inactive
CCCC(C)(COC(N)=O)COC(N)=O	-5.5% (inactive)	–
C[C@]12CCC(=O)C=C1CC[C@@H]1[C@@H]2CC[C@@]2(C)[C@H]1CC[C@]2(C)O	6.22% (inactive)	–
CC(C)NC(C)C	6.25% (inactive)	–
Nc1ccccc1C(=O)O	-7.75% (inactive)	–
CC(C)c1cccc(C(C)C)c1O	8.11% (inactive)	–
CCC(C)(C)c1ccc(O)cc1	-11.6% (inactive)	–
O=P1(N(CCCl)CCCl)NCCCO1 (configuration not stated)	-2.41% (inactive)	–
